Shown are actives, neighbours in structure and some others; about 12% of the full set was active somewhere.
OTUD3 block: inhibitors of human OTUD3 deubiquitinase; OTU domain-containing protein 3 (Homo sapiens), Q5T2D3; purified OTUD3, Ub-rhodamine fluorescence, 2 h; inhibition, % at 25 µM; actives 0.7% (n = 47,000)
USP28 inh: inhibitors of human USP28 deubiquitinase; purified USP28, Ub-rhodamine cleavage fluorescence, 30 min; inhibition, % at 25 µM; actives 3% (n = 47,000); AID 1645857, 2021
USP17 inh: inhibitors of human USP17 deubiquitinase; Ubiquitin carboxyl-terminal hydrolase 17-like protein 5 (Homo sapiens), A8MUK1; purified USP17, Ub-rhodamine cleavage fluorescence, 3 h; inhibition, % at 50 µM; actives 6.5% (n = 47,000)
Target sequence (A8MUK1 whole entry, looked up): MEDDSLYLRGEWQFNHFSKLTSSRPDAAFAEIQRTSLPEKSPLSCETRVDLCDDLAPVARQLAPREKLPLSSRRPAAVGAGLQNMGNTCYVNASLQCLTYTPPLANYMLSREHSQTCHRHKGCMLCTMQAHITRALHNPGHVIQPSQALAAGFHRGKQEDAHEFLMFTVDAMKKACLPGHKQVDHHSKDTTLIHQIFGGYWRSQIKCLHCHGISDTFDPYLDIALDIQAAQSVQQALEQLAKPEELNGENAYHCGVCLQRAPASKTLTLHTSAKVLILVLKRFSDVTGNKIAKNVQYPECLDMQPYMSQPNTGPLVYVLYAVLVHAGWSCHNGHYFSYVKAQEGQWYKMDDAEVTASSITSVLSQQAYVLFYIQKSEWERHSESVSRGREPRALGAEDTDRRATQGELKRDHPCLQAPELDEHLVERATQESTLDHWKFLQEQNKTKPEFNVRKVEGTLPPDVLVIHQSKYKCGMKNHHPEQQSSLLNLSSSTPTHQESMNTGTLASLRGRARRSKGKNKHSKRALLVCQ
USP30 inh: inhibitors of human USP30 deubiquitinase. Ubiquitin carboxyl-terminal hydrolase 30 (Homo sapiens), Q70CQ3. purified USP30, Ub-rhodamine cleavage fluorescence. inhibition, % at 25 µM. actives 5.3% (n = 47,000)
Each line names hits and unclear results; the compound was inactive in the other large screens. No stated cut-off is given here; in the data, active means inhibition above about 30%; inactive means the rest.

COc1cc(=O)c(C(=O)Nc2ccc(C#N)cc2)nn1-c1cccc(F)c1	USP28 inh 43, USP17 inh 64
CC(=O)N1CCN(c2nc3c(s2)CC(C(=O)NCc2cc(C)ccc2C)CC3)CC1 (centres undefined)	none
CS(=O)(=O)N1CC2CCC(Oc3cccnc3)C2C1 (centres undefined)	none (no result: USP17 inh)
CCN(CC)C(=O)CN1CCCC(c2ncncc2-c2cc(C)no2)C1 (centres undefined)	OTUD3 block 30
Cc1c(NC(=O)/C=C/c2cccc(Cl)c2Cl)cccc1-n1cnnn1	USP30 inh 43.3
COc1cnc(-c2ccccn2)nc1Sc1ccc(C)cc1	USP30 inh 60
COc1ccc(-n2nnc(C(=O)Nc3ccccc3F)c2C)cc1	none
CCC(=O)Nc1nc2cc(NC(=O)c3ccccc3C)ccc2s1	none
Cc1ccccc1C(=O)NCCn1cc(SCC(=O)Nc2ccc3c(c2)OCCO3)c2ccccc21	OTUD3 block 44, USP28 inh 57, USP30 inh 89
COc1ccc(C2c3[nH]c4ccccc4c3C[C@H]3C(=O)N(CCCN4CCOCC4)CC(=O)N23)cc1 (some centres undefined)	none
O=C(N[C@@H](Cc1ccccc1)C(=O)Nc1ccc2c(c1)OCCO2)c1cccnc1	none
Cc1ccc(N2CC(c3nc4ccccc4n3CCCCOc3ccccc3)CC2=O)cc1 (centres undefined)	USP30 inh 52
Cc1ccc(C(C(=O)NC2CCCCC2)N(C(=O)CCCC(=O)Nc2ccccn2)c2ccc3c(c2)OCCO3)cc1 (centres undefined)	USP17 inh 48, USP30 inh 38
CCOc1cc(C2c3c(oc4ccccc4c3=O)C(=O)N2c2nc3ccc(C)cc3s2)ccc1O (centres undefined)	USP30 inh 34.7
Cc1cc(C)n(CC2CCCN2Cc2nnc(C3CC3)o2)n1 (centres undefined)	none
Cc1cc(C2CCCCN2C(=O)c2ccn[nH]2)nc2nccn12 (centres undefined)	none
COc1cc(NC(=O)CSc2nc3ccccc3n2S(=O)(=O)c2ccc(Cl)cc2)cc(OC)c1OC	none
CC(=O)c1ccc(NC(=O)CSc2nc3nc(C)ccc3o2)cc1	USP17 inh 46.2
COc1ccc(-c2ccccc2)cc1[C@H]1C[C@@H](NC(C)=O)[C@@H]2CCCC[C@H]2O1	none
COc1ccc(C(=O)Nc2ccc(O)cc2C(=O)O)cc1OC	USP30 inh 32
COc1ccc2c(c1)C(=O)N(CCc1ccc(S(=O)(=O)NC(=O)NC3CCCCC3)cc1)C(=O)C2(C)C	USP30 inh 47
O=C(Nc1cccc(S(=O)(=O)N2CCCC2)c1)c1ccc(N2CCOCC2)c([N+](=O)[O-])c1	USP28 inh 41
Cc1cccc2c(=O)n(C)c(CCC(=O)NCc3cc(F)ccc3F)nc12	USP17 inh 38, USP30 inh 45
CCOc1ccc(N(CC(=O)NC2CCCCC2)C(=O)CCC(=O)Nc2ccccn2)cc1	none
c1ccc(-c2cc(-c3csc(-c4ccc5c(c4)OCCO5)n3)on2)cc1	OTUD3 block 40.1, USP17 inh 51.2, USP30 inh 35.3
O=C(Cn1c(=O)n(Cc2ccccc2)c(=O)c2nscc21)NCc1ccco1	USP17 inh 42
Cn1c(CCN2CCOCC2)nc2cc(NC(=O)c3ccc(F)cc3)ccc21	none
O=C(NCC(c1cccnc1)N1CCc2ccccc2C1)c1ccc(F)cc1 (centres undefined)	none
Cn1c(N2CCCCCC2)nc2c1c(=O)n(Cc1ccc(Cl)cc1)c(=O)n2C	USP30 inh 39
Cc1noc(C)c1CN1CCC(NC(=O)c2cc(F)ccc2F)CC1	none
Cc1c(C(=O)Nc2ccc(F)cc2)nnn1-c1cccc(F)c1	USP30 inh 37
Cc1nc2c(nnn2C[C@@H]2CCCN(C(=O)c3ccc(F)cc3F)C2)c(=O)[nH]1	none
O=S1(=O)Cc2cnc(N3CCCC3)nc2[C@H]2CN(Cc3ccccc3)C[C@H]21	none
O=C(NCCC1=CCCCC1)c1cc2c(s1)CS(=O)(=O)C2	none (no result: USP28 inh, USP30 inh)
CCc1ccc(-n2nc(C)c3c2NC(=O)CC3C(=O)c2ccc3c(c2)OCCO3)cc1 (centres undefined)	USP17 inh 57
Cn1nnc2c(Nc3ccc(Cl)cc3)ncnc21	none
O=C(Nc1ccc2c(c1)OCCO2)C1=CCN(Cc2ccccc2F)CC1	USP28 inh 39.7
Cc1ccccc1Cn1cc(SCC(=O)Nc2ccc3c(c2)OCCO3)c2ccccc21	USP28 inh 50, USP30 inh 35
O=C(Nc1ccc(S(=O)(=O)N2CCOCC2)cc1)c1cccc(C(F)(F)F)c1	none
CC(C)COc1ccc(C(=O)N/C(=C/c2ccc3c(c2)OCO3)C(=O)O)cc1	USP30 inh 37 (no result: USP17 inh)
CCOc1ccc(-n2c(SCC(=O)Nc3ccc(C)cc3)nnc2-c2c[nH]c3ccccc23)cc1	USP17 inh 63.3, USP30 inh 56.0
COC(=O)c1c(C)[nH]c(C(=O)C(C)OC(=O)c2cccc(O)c2)c1C (centres undefined)	none (no result: USP17 inh)
O=C(NCc1noc(-c2cccc(Cl)c2)n1)C1CCCC1	none
CN1CCN(c2ccc(CNC(=O)c3ccc4nccnc4c3)cc2)CC1	none
Cc1ccc2cc(NC(=O)CC(CC(=O)O)c3ccccc3)ccc2n1 (centres undefined)	USP17 inh 53 (no result: USP28 inh, USP30 inh)
Cc1cc(C)c2c(-n3cccc3)c(C(=O)NCCc3ccc(S(N)(=O)=O)cc3)sc2n1	USP28 inh 79.7
Cc1ccccc1NC(=O)Cn1cc(S(=O)(=O)N2CCCC2)ccc1=O	none
Cc1cc(=O)n(CC(=O)NCc2ccc3c(c2)OCO3)c(-c2ccc(F)cc2)n1	none
O=C(c1cc(S(=O)(=O)N2CCOCC2)ccc1Cl)N1CCn2c1nc1ccccc12	none
c1csc(-c2nc(NCC3CCCO3)c3ccccc3n2)c1 (centres undefined)	USP17 inh 31
O=c1oc(-c2cccs2)ns1	none
Cn1c(=O)n(Cc2ccccc2F)c(=O)c2c1nc1n2CCCN1Cc1ccccc1	USP30 inh 40
COC(=O)c1cc(NC(=O)/C=C/c2ccc(C(C)C)cc2)ccc1N1CCOCC1	none
O=C(Nc1cccc(S(=O)(=O)N2CCCC2)c1)c1ccc2c(=O)n3c(nc2c1)CCCCC3	USP28 inh 62
COc1cc2c(=O)n(CC3CCCO3)c(=O)n(CC(=O)Nc3ccc4c(c3)OCCO4)c2cc1OC (centres undefined)	USP17 inh 49, USP30 inh 38
CCCn1c(NC(=O)c2cccnc2)nc2ccccc21	USP28 inh 31
COc1ccc(NC(=O)c2cc3c(CO)cnc(C)c3oc2=Nc2cccc(F)c2)c(OC)c1	USP30 inh 33
COc1ccccc1NS(=O)(=O)c1cccc(C(=O)OCC(=O)NCc2ccc(Cl)cc2)c1	none
Cc1ccc2c(=O)c(C(=O)Nc3ccccc3)cn(CC(=O)NC3CCCCC3)c2n1	USP17 inh 56
Cc1ccc(-c2nnc(CN3CCCC(N4CCNC4=O)C3)o2)cc1 (centres undefined)	none
CCN1CCN(C(=O)CN2CCC3(CCC2=O)NC(=O)c2ccccc2N3)CC1 (centres undefined)	none
CCOC(=O)c1ccc(NC(=O)c2cnc(N3CCOCC3)nc2)cc1	OTUD3 block 30
CCOc1ccc(-c2csc3ncn(CC(=O)NCc4ccccc4)c(=O)c23)cc1	USP17 inh 37
CCN(CC)C(=O)C1Cn2ccnc2C2(CCN(S(=O)(=O)c3ccc(C)cc3)CC2)O1 (centres undefined)	none
CC(=O)N1CCCC(c2cncc(N3CC4(CCCCC4)OC3=O)n2)C1 (centres undefined)	none
O=C(NCC1CC1)[C@H]1C[C@@H]2CN(S(=O)(=O)C3CC3)C[C@H]1O2	none
CC(C)NC(=O)N1CCN(c2nn3c(NC(C)(C)C)c(-c4ccccc4)nc3s2)CC1	none

From PubChem BioAssay
